This is a sample that favours compounds with a hit; in the whole collection about 19% have one here.
ELG1 repair inh = qHTS screen for small molecules that inhibit ELG1-dependent DNA repair in human embryonic kidney (HEK293T) cells expressing luciferase-tagged ELG1 | HEK293T ELG1-luciferase reporter, luminescence, 16 h; DNA damage induced by 5-fluorouridine | Potency, µM (titrated, usually from 46.1 µM), most hits filed as inhibitors | 330,000 tested, 2.3% active | AID 504467, 2011; note: nearly all actives have a fitted effect of over 55% in size
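Luminescence from the luciferase reporter, measured 30 min after ONE-Glo reagent at room temperature, was the read-out. Beforehand, 2,000 cells per well were exposed for 16 hr at 37 °C to 5-fluorouridine together with compound or vehicle.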
IL-1B inflam inh = qHTS for Inhibitors of Inflammasome Signaling: IL-1-beta AlphaLISA Primary Screen; THP-1 LPS/ATP IL-1B secretion, AlphaLISA, 16 h; hits give low values; activity change, % at 57.5 µM; 360,000 tested, 4.7% active; in the data active = activity change below about -50%; inconclusive = mostly about -30% to -49%
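Secreted IL-1B measured by AlphaLISA bead assay after 16 h compound exposure of THP-1 cells; compounds (final up to 57.5 uM) added 1 h before LPS (250 ng/mL) and ATP (1.25 mM) stimulation; lower signal means less secretion.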
HT1080-NT tox = qHTS for induction of synthetic lethality in tumor cells producing 2HG: qHTS for the HT-1080-NT fibrosarcoma cell line | HT-1080-NT fibrosarcoma viability, CellTiter-Glo ATP luminescence, 48 h | Potency, µM (series often up to 46.1 µM), hits mostly cytotoxic | 360,000 tested, 1.6% active;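 note: NT is the 2HG producing partner of a matched IDH1 knockdown line; nearly all actives have a fitted effect of over 55% in size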
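HT-1080-NT fibrosarcoma cells (2HG-overproducing), 750 cells/well in RPMI with 5% FBS, dosed after 2 h and incubated 48 h at 37C. CellTiter-Glo luminescence normalized to DMSO and no-cell wells; concentration-response curves fitted and classed.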
DT40 TDP1 no CPT = qHTS for Inhibitors of human tyrosyl-DNA phosphodiesterase 1 (TDP1): qHTS in cells in absence of CPT | Potency, µM (titrated, usually from 46.2 µM), most hits filed as inhibitors | DT40 Tdp1-/- hTDP1 cells, no CPT, ATP luminescence, 48 h | 420,000 tested, 15% active | AID 686978, 2013; note: nearly all actives have a fitted effect of over 55% in size
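DT40 Tdp1-/-;hTDP1 cells, no CPT (DMSO vehicle only), 400 cells/well; compounds pin-transferred; ≥48 hr, 37 °C; CellTiter-Glo 30 min RT dark, luminescence read.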
TDP1 cell CPT = qHTS for Inhibitors of human tyrosyl-DNA phosphodiesterase 1 (TDP1): qHTS in cells in presence of CPT | chicken DT40 Tdp1-/-;hTDP1 cells + 20 nM CPT, ATP luminescence, 48 h | Potency, µM (top dose mostly 46.2 µM), actives largely listed as inhibitors | 420,000 tested, 12% active; note: nearly all actives have a fitted effect of over 55% in size
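Chicken DT40 Tdp1-/- cells stably complemented with human TDP1 were seeded at 400 cells/well in medium containing 20 nM camptothecin, exposed to pin-transferred compounds, and grown at 37 °C for at least 48 hr. Viability was read as ATP luminescence.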
HT1080 IDH1KD tx = qHTS for induction of synthetic lethality in tumor cells producing 2HG: qHTS for the HT-1080-IDH1KD cell line; HT-1080 IDH1 knockdown viability, ATP luminescence, 48 h; Potency, µM (series often up to 46.1 µM), actives largely listed as cytotoxic; 360,000 tested, 2% active; AID 686971, 2013
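After a 2 h attachment period, IDH1KD HT-1080 cells took pin-transferred compound for 48 h at 37 °C; ATP-based luminescence after 10 min room-temperature reagent incubation reported viability.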
Large screens that a line does not name were inactive. Unless noted, calls come from the whole dose curve; as a rule, active = well fitted curve in the direction sought with a large enough effect; inconclusive = small, poorly fitted or top-dose-only effect, or another doubt; inactive = no such curve, though single readings can be large; an effect the other way counts as inactive or inconclusive.

Cc1cc(C)n(-c2nc3ccccc3nc2N2CCCC2)n1	none
CC(=O)c1ccc(NC(=S)N(C)C2CCN(C)CC2)cc1	IL-1B inflam inh inconclusive
COc1ccc(CN(C)CCCn2cnc(C(=O)Nc3ccc(C)c(C)c3)n2)cc1OC	DT40 TDP1 no CPT inconclusive (no result: ELG1 repair inh)
COc1ccc(/C=N/NC(=O)c2nc(-c3ccccc3)n(-c3ccccc3)n2)c(O)c1	HT1080-NT tox inconclusive, DT40 TDP1 no CPT 16µM, TDP1 cell CPT inconclusive, HT1080 IDH1KD tx inconclusive
CC1=C(NCCc2ccccc2)CCC1=O	DT40 TDP1 no CPT 21µM, TDP1 cell CPT 21µM
CCN(CC)c1ccc(NC(=O)CN2CCN(S(=O)(=O)c3cc(Cl)ccc3OC)CC2)cc1	ELG1 repair inh inconclusive, HT1080-NT tox inconclusive, DT40 TDP1 no CPT 16.4µM, TDP1 cell CPT inconclusive, HT1080 IDH1KD tx inconclusive
CC1(C)CC(=O)C2=C(C1)OC(N)=C(C#N)C2c1cn(-c2ccccc2)nc1-c1ccc(F)cc1 (stereo not given)	ELG1 repair inh inconclusive, IL-1B inflam inh inconclusive, HT1080-NT tox inconclusive, DT40 TDP1 no CPT inconclusive, TDP1 cell CPT 14.6µM, HT1080 IDH1KD tx inconclusive
COC(=O)c1sc(N)c(C(=O)OC)c1CSc1nnc(-c2ccccc2Cl)n1C	ELG1 repair inh inconclusive, DT40 TDP1 no CPT inconclusive
COc1ccc2[nH]c(C(=O)c3ccccc3)cc2c1	DT40 TDP1 no CPT 0.15µM, TDP1 cell CPT 0.13µM (no result: ELG1 repair inh, IL-1B inflam inh, HT1080-NT tox, HT1080 IDH1KD tx)
CCC1CCC(C(=O)NC(C(=O)NCCCN2CCCCC2C)C(C)C)CC1 (stereo not given)	none
Cn1nc(CC(=O)NCc2ccc(F)cc2)c2ccccc2c1=O	ELG1 repair inh inconclusive, DT40 TDP1 no CPT 18.4µM, TDP1 cell CPT 13µM
CCCCCOCC(O)CCC(=O)NN (stereo not given)	none
COc1ccccc1/C=C/C(=O)Nc1nc2n(n1)C(c1ccc(F)cc1)C=C(c1ccccc1)N2 (stereo not given)	DT40 TDP1 no CPT 4.61µM, TDP1 cell CPT 10.3µM (no result: ELG1 repair inh, IL-1B inflam inh, HT1080-NT tox, HT1080 IDH1KD tx)
C[C@@H]1CN([C@H](C)CO)C(=O)c2c(c3ccccc3n2C)-c2ccccc2CO[C@H]1CN(C)S(=O)(=O)c1cn(C)cn1	none (no result: ELG1 repair inh)
COc1ccc2c3n(nc2c1)CCN=C3c1cc(Cl)c(N)c(Cl)c1	ELG1 repair inh inconclusive, IL-1B inflam inh inconclusive, HT1080-NT tox inconclusive, DT40 TDP1 no CPT 16.4µM, TDP1 cell CPT inconclusive, HT1080 IDH1KD tx inconclusive
C=CC[N+]1(CC#Cc2ccccc2)CCCC1	ELG1 repair inh inconclusive, DT40 TDP1 no CPT inconclusive, TDP1 cell CPT inconclusive
O=c1c2ccccc2[nH]c(=S)n1CCCN1CCN(C2CCCCC2)CC1	none
CCCCn1c(SCc2nc(N)nc(N3CCCCC3)n2)nc2c1c(=O)n(C)c(=O)n2C	DT40 TDP1 no CPT inconclusive
Cn1c(N)c(C(=O)N2CCN(c3ccccc3)CC2)c(=O)n(C)c1=O	none (no result: ELG1 repair inh)
CCOC(=O)c1ccc(NC(=S)N2CCN(C(=O)C3CCCO3)CC2)cc1 (stereo not given)	none
CC1=CC(=O)OC1Cc1ccc2ccccc2n1 (stereo not given)	DT40 TDP1 no CPT inconclusive (no result: ELG1 repair inh, IL-1B inflam inh, HT1080-NT tox, HT1080 IDH1KD tx)
O=C(/C=C/c1ccc(O)c([N+](=O)[O-])c1)c1ccc2ccccc2c1	DT40 TDP1 no CPT 23.1µM, TDP1 cell CPT 18.4µM, HT1080 IDH1KD tx inconclusive
O=C(NC1CCCCNC1=O)c1ccco1 (stereo not given)	none
COc1nc(OC)nc(Oc2ccc(Cl)cc2[N+](=O)[O-])n1	none
COc1cc(C(=O)N/C(=C/c2ccc(F)cc2)C(=O)NC(C(=O)O)c2ccccc2)cc(OC)c1OC (stereo not given)	none
CCOC(=O)c1c(-c2ccccc2)csc1NC(=O)CCN1CCOCC1	ELG1 repair inh 23µM, DT40 TDP1 no CPT 23µM, TDP1 cell CPT inconclusive

High-throughput results (PubChem BioAssay)
